The results in this text go back to PubChem BioAssay AID651965 (National Center for Advancing Translational Sciences (NCATS), 2013).

Hit rate of the full screen: of about 340,000 compounds, about 6,400 (1.9%) were called active. Where a call stands in place of a potency, no number is given. Not shown: some 4% with an inconclusive outcome. The sample holds actives, similar compounds and a random draw of the others, so the mix is not that of the screen. Calls follow the shape of the dose curve; as a rule, active = well fitted falling curve with a large enough effect; inconclusive = small, poorly fitted or top-dose-only effect; inactive = no such curve, though single readings can be large or run the other way.
Potency is read from the fitted curve at half-maximal effect.

In the assay the target is ATP-dependent Clp protease proteolytic subunit (Bacillus subtilis (strain 168)) (UniProt P80244). Put plainly: qHTS Assay for Activators of ClpP. Also: the source files actives as falling curves though it sought activators and does not explain the sign; nearly all actives have a fitted effect of over 65% in size. The settings on record: purified B. subtilis ClpP, FRET peptide cleavage, 20 min; series mostly up to 57.5 µM. Summed up: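 Purified B. subtilis ClpP, 10 microg/mL final in Tris/HCl pH8 with KCl, BSA, glycerol and Tween-20, cleaved an Abz/nitrotyrosine-quenched decapeptide. Fluorescence (ex 320, em 430) was read at 0 and 20 min at room temperature. Delta was normalized to 5.8 microM ADEP and DMSO/no-enzyme controls.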
Sequence of ATP-dependent Clp protease proteolytic subunit (Bacillus subtilis (strain 168)) (P80244 whole entry, looked up): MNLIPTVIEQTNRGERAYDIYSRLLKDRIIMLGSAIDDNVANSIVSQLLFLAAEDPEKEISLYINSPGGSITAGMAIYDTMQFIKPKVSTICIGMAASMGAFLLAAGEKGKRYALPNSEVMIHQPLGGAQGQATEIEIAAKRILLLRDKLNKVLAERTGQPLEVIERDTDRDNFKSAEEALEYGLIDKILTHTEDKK
As to `CCOCCCNC(=O)c1cc2c(=O)n3ccccc3nc2s1`, the Potency entry is “inactive”.

For `CCC1(CC)Cc2ccccc2-c2nc3ccccc3c(=O)n21`, the Potency entry is “inactive”.

On to `CCOC(=O)[C@]12CCC=C1N(CCC1=CCCCC1)C(=O)[C@H](CC(=O)NCc1ccc(C)o1)C2`, for which the Potency result is “inactive”.

As to `COC(=O)[C@@]12C[C@@H](CC(=O)NCCCCc3ccccc3)C(=O)N(Cc3ccccc3)C1=CCC(C)(C)C2`, the Potency entry is “inactive”.

As for `C=C1C=C(C(F)F)n2ncc(C(=O)NCCc3ccccc3OC)c2N1`, the Potency result was “inactive”.

Consider `CCN1C(=O)[C@H]2[C@@H](c3ccc(-c4ccc(F)cc4)cc3)N[C@@](Cc3ccccc3)(C(=O)OC)[C@H]2C1=O`, for which the Potency result is “inactive”.

In the case of `NC(c1ccccc1)c1csc(NC(=O)Nc2cccc(C(F)(F)F)c2)n1` (stereo not given), the Potency result was “inactive”.

On to `NS(=O)(=O)c1ccc(CCNC(=O)c2ccc(Cl)c(S(=O)(=O)N3CCCCCC3)c2)cc1`, for which the Potency result is “inactive”.

Take `COc1cc(C(O)c2nc(-c3cccc(C(=O)O)c3)cs2)ccc1F` (stereo not given): the Potency entry was “inactive”.

Turning to `CCC1OC(C2CC2)CC2=C1C(=O)OC(C)(C)O2` (stereo not given), the Potency entry is “inactive”.

With `Cc1ccc(N2CC(C(=O)Nc3ccc(N(C)C)cc3)CC2=O)cc1Cl` (stereo not given), the Potency entry was “inactive”.

On to `Cc1cc2nn(-c3ccc(Cl)cc3)nc2cc1NC(=O)C(C)C`, for which the Potency entry is “inactive”.

As to `COc1ccc(/C=C/c2ccccn2)cc1OC`, the Potency result is “inactive”.

`O=C(Nc1ccccc1-c1nnn(CC(=O)N2CCN(c3ccccc3)CC2)n1)c1cccs1`: the Potency entry is “inactive”.

`COc1cc(CNc2ncnc3c2ncn3[C@H]2CN(Cc3cccs3)C[C@@H](CO)O2)cc(OC)c1OC`: the Potency result was “inactive”.

For the compound `CCOC(=O)c1ccc(COC(=O)c2cc(=O)[nH]c3ccccc23)o1`, the Potency was 15.8 µM (active).

Take `CCOP(=O)(OCC)C(Cc1ccccc1)N=C(c1ccccc1)c1ccccc1` (stereo not given): the Potency entry is “inactive”.

In the case of `Cc1ccc(N2CC(C(=O)N3CCC4(CC3)CC(=O)c3ccccc3O4)CC2=O)cc1C` (stereo not given), the Potency was 28.2 µM (active).

For the compound `COc1ccc(CC(N)c2csc(NC(=O)NC(c3ccccc3)c3ccccc3)n2)cc1` (stereo not given), the Potency result is “inactive”.

With `Cc1cc(NC(=O)CCN2CCN(Cc3ccccc3)CC2)ccc1Br`, the Potency result is “inactive”.

Regarding `CCC(=O)N(Cc1cc2ccccc2[nH]c1=O)c1ccc(OC)cc1`, the Potency result was “inactive”.

Take `COc1cc(C=C(OC(C)=O)c2ccc3c(c2)OCO3)cc(OC)c1OC`: the Potency entry was “inactive”.

For the compound `Cc1ccc2c(c1)c1ncnc(N3CCc4ccccc4C3)c1n2C`, the Potency was 31.6 µM (active).

In the case of `O=C1C(Sc2cccc(F)c2)=C[C@@]2(O)CC[C@@H](O)[C@]1(Sc1cccc(F)c1)[C@H]2O`, the Potency result is “inactive”.

Turning to `COc1ccc2nc(/N=C(\N)NC(=O)Nc3ccccc3)nc(C)c2c1`, the Potency was 14.1 µM (active).

`CCOc1ccc(S(=O)(=O)NCCC(=O)NCC2CCCO2)cc1` (stereo not given): the Potency result is “inactive”.

Consider `CCCSc1nc(NCc2ccco2)c2c3c(sc2n1)COC(C)(CC)C3` (stereo not given), for which the Potency result is “inactive”.

As to `CCOC(=O)COc1cc(OCC(=O)OCC)c2c(=O)cc(-c3ccccc3)oc2c1`, the Potency was 28.2 µM (active).

Take `O=C(COC(=O)CNC(=O)c1ccco1)Nc1ccc(F)cc1`: the Potency was 25.1 µM (active).

In the case of `Cc1ccccc1S(=O)(=O)NC(=O)C1(C)CCN1C(=O)Cc1ccc(Cl)cc1Cl` (stereo not given), the Potency entry was “inactive”.
